Measured values: PubChem BioAssay AID1159580 (chemical genetic matrix, 2015)
The whole screen tested about 5,500 compounds, of which about 2,000 (36%) were called active. Inconclusive results (about 18%) are left out. Cut-off read from the data, not from the text of the source: active = normalized growth mostly below about 0.91 (no sharp cut-off); inconclusive = no clear call, values can overlap the other calls; inactive = mostly above about 0.92. Some of the results follow.

Test: chemical genetic growth profiling, strain panel (AID 1159580);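 note: tested at 20 µM; growth read once vehicle control cultures reached saturation at 30 °C; 1 = growth at the plate median or of vehicle wells; lower values mean less growth of the strain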
Details: S. cerevisiae deletion strains, growth OD

Measured: normalized growth

N.N.O=C(O)C1(C(=O)O)CCC1.[Pt+2]
inactive: locus YAL040C, strain CLN3, hits give low values 0.986 | locus YCL061C, strain MRC1 (second series), hits give low values 1 | locus YDR150W, strain NUM1, hits give low values 1 | locus YDR363W, strain ESC2, hits give low values 0.988 | locus YER002W, strain NOP16, hits give low values 1.02 | locus YMR307W, strain GAS1, hits give low values 0.984 | locus YNL175C, strain NOP13, hits give low values 0.998 | locus YNL197C, strain WHI3, hits give low values 1.04 | locus YNL224C, strain SQS1, hits give low values 1 | locus YOR083W, strain WHI5 (second series), hits give low values 0.995 | locus YPL055C, strain LGE1, hits give low values 0.998
